Reference: PubChem BioAssay AID602314 (ICCB-Longwood Screening Facility, Harvard Medical School, 2012)
“And” between values parts separate entries of the source, which are not always exact repeats. Equal values may be shown once. Screen size: about 84,000 compounds; about 110 (0.13%) were called active. No stated cut-off is given here; in the data, active means inhibition above about 30% (passing the limit was not always enough); inactive means the rest. Many of the other results were omitted from the sample, so actives are more common in it than they were. More than one record can exist for a structure, and the calls need not agree.

What follows are compounds tested on MgrA (MarR family transcriptional regulator), Staphylococcus aureus Newman (assay: modulators of MgrA DNA binding – biochemical, S. aureus Newman, fluorescence polarization, primary screen (AID 602314;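 further: 0% = protein plus DNA without compound and 100% = DNA alone without protein; higher means less MgrA bound to DNA so lower polarization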)). Conditions: stronger effect = higher value, concentration not given here.

SMILES	inhibition
CC1=C(C(=O)OCC2CCCCC2)C(c2ccccc2OCc2ccccc2)NC(=O)N1 (centres undefined)	-1.8% (inactive)
O=C(CN1CCN(c2cccc(Cl)c2)CC1)c1ccc(Cl)cc1	6.3% (inactive)
CN(C(=O)CSc1nncc(=O)[nH]1)c1ccccc1	-1.65% (inactive)
COc1ccc(Cl)c2c1NC(c1ccncc1)C1CC=CC21 (centres undefined)	0% (inactive)
Cc1ccc(C(=O)[C@@H]2[C@@H](C(C)(C)C)C(C#N)(C#N)[C@@]3(C)C=Cc4ccccc4N23)cc1	-0.85% (inactive)
COc1ccc2nc(SCC(=O)c3ccc(Cl)c(Cl)c3)[nH]c2c1	-2.6% (inactive)
COc1ccccc1C=NC12CN3CN(CN(C3)C1)C2	2.95% (inactive)
CCCCOc1ccc(C2=N/C(=C\c3cc(OC)c(OC)cc3OC)C(=O)O2)cc1	-1.1% (inactive)
CC[n+]1c(C)n(-c2ccccc2)c2ccc(N)cc21	1.45% (inactive)
COC(=O)C1=C(C)NC2=C(C(=O)CC(c3ccc(Cl)cc3)C2)C1c1ccc(OC(C)=O)c(OC)c1 (centres undefined)	-2.1% (inactive)
Cc1ccc(-c2nn(CCC(=O)NCCN3CCOCC3)c(=O)c3ccccc23)cc1	0.2% (inactive)
Cc1cc(C)cc(C(=O)OCC(=O)Nc2cccc(C(F)(F)F)c2)c1	3.35% (inactive)
COc1ccc(CCN(Cc2cc3cc4c(cc3[nH]c2=O)OCO4)C(=O)c2ccncc2)cc1OC	2.6% (inactive)
C=CCn1cnc2c(c1=O)c1nc3ccccc3nc1n2-c1cccc(Br)c1	2.4% (inactive)
CCOC(=O)c1sc(SC)c2c1CC(c1ccc(C)cc1)CC2=O (centres undefined)	-0.2% (inactive)
N#CCCN(C1CCCCC1)S(=O)(=O)c1ccc(Br)cc1	-0.95% (inactive)
S=C(Nc1ccc2[nH]ccc2c1)NC1CC2C=CC1C2 (centres undefined)	-0.05% (inactive)
CC1=C(C(=O)OCCOC(C)C)C(c2ccccc2OCc2ccccc2)NC(=O)N1 (centres undefined)	-4.9% (inactive)
CCCN(CCC)S(=O)(=O)c1cccc2c(N)cccc12	-2.2% (inactive)
NC(=O)c1c(NC(=O)c2ccccc2)sc2c1CCCC2	0.05% (inactive)
COC(=O)C1=Cc2cc(Cl)ccc2OC1	0.15% (inactive)
O=C(O)c1ccc(Cl)cc1N=Cc1nc(-c2ccc(Br)cc2)oc1O	-0.9% (inactive)
CC(C)(C)c1c[n+](-c2ccccc2)c2n1CCS2	0.1% (inactive)
N#CC(=C1C(=O)c2ccccc2C1=O)c1nc2ccccc2[nH]1	59.7% (active)
O=C1/C(=C\c2cccs2)SC(=S)N1CCCC(=O)N1CCCc2ccccc21	2.75% (inactive)

SMILES	inhibition
CC(C)(C)C/C(=N/O)c1ccccc1	0.2% (inactive)
Cc1cccc(OCC(=O)N2CCc3ccccc32)c1	0.6% (inactive)
O=C(c1cnn2c(C(F)F)cc(-c3ccccc3)nc12)N1CCCC1	-0.35% (inactive)
CCc1cccc(CC)c1N1C(=O)C(C)=C(C)C1=O	-0.9% (inactive)
CCOCCOC(=O)C1=C(C)NC2=C(C(=O)CC(c3ccccc3)C2)C1c1cc2c(cc1Br)OCO2 (centres undefined)	-2.9% (inactive)
COc1ccc(CC(NC(C)=O)C(=O)O)c(Cl)c1OC (centres undefined)	-0.7% (inactive)
CC[N+](C)(CC)CCC[n+]1c(-c2ccccc2)c2cc(N)ccc2c2ccc(N)cc21	104% (active) and 0.85% (inactive)
COC(=O)COc1ccccc1C#N	0.4% (inactive)
c1ccc2c(c1)CCN2c1nc2ccccc2n2cnnc12	0.25% (inactive)
CC1OC(O[C@H]2/C=C/C=C/C=C/C=C/C=C/C=C/C=C/[C@H](C)[C@@H](O)[C@@H](C)[C@H](C)OC(=O)CC(O)CC(O)CCC(O)C(O)CC(O)CC3(O)C[C@H](O)C(C(=O)O)C(C2)O3)C(O)[C@H](N)C1O (some centres undefined)	2.9% (inactive)
C=CCSc1nc2c(c(=O)[nH]c(=O)n2C)n1C/C=C(\C)Cl	3% (inactive)
Cc1[nH]ncc1-c1ccccc1	-1.4% (inactive)
Nc1ccccc1C(=O)Nc1ccc(Cl)cc1	-1.3% (inactive)
O=C(OC(C(=O)c1ccccc1)c1ccccc1)c1cccc(O)c1 (centres undefined)	-1% (inactive)
Cc1ccc2c(c1)c1c(n2CC(O)CNCc2ccccc2)CCCC1 (centres undefined)	-1.7% (inactive)
NC(=O)c1sccc1NS(=O)(=O)c1ccc(Cl)c(Cl)c1	2.05% (inactive)
CN(C)C(=O)Cn1c(=O)n(S(=O)(=O)c2ccccc2)c2ccccc21	7.3% (inactive)
Cc1cc(C)c(C(=O)N2CCCCC2C)c(C)c1 (centres undefined)	-0.7% (inactive)
O=C(Nc1ccccc1)OCC12COC(c3ccccc3)N1C(c1ccccc1)OC2 (centres undefined)	-1.5% (inactive)
COc1cc(C2C3=C(CC(C)(C)CC3=O)OC3=C2C(=O)CC(C)(C)C3)c(Br)cc1OCC(=O)O	3.4% (inactive)
N=C1/C(=C\c2cccn2-c2ccc3ccccc3c2)C(=O)N=C2SC=NN12	4.5% (inactive)
C=CCn1c(=O)c(C(=O)NCC2CCCN2CC)c(O)c2cc(OC)c(OC)cc21 (centres undefined)	-0.05% (inactive)
N=Cc1c(O)n(-c2ccccc2)c2ccccc12	4.8% (inactive)
CCn1cc(S(=O)(=O)Nc2cc(C)on2)cn1	-2.15% (inactive)
